# Measured values taken from PubChem BioAssay (EPA / NIEHS).
# “And” between values parts separate entries of the source, which are not always exact repeats. Identical values can stand only once. More than one record can exist for a structure, and the calls need not agree. The source made the active and inactive calls. How the source made its calls: active means hit-call score of the fitted dose curve at least 0.9, where 1 is the maximum; inactive means score below 0.9.
# Legend:
# [1] = read-out: Basic fibroblast growth factor (bFGF), FGF2 (gene 2247); test: BSK_MyoF_bFGF: BioMAP Diversity Plus: MyoF Assay for Basic fibroblast growth factor (bFGF) Biomarker Activity (AID 2284246); details: primary human lung fibroblasts
# Outline: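 ELISA-measured bFGF level serves as the read-out, taken 24 h after chemical dosing of human lung fibroblasts. Values represent signal gain over the DMSO negative control.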
# [2] = read-out: Collagen IV, COL4A1 (gene 1282); test: BSK_MyoF_CollagenIV: BioMAP Diversity Plus: MyoF Assay for Collagen IV Biomarker Activity (AID 2284247); details: primary human lung fibroblasts
# Outline: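 Steps: dose human lung fibroblasts; culture 24 h; quantify Collagen IV by ELISA; fit increase versus DMSO control. Parallel SRB total-protein staining (0.1% SRB after 10% TCA fixation, 560 nm) tracks overt cytotoxicity.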
# [3] = read-out: Monokine induced gamma interferon (MIG), CXCL9 (gene 4283); test: BSK_KF3CT_MIG: BioMAP Diversity Plus: KF3CT Assay for Monokine induced gamma interferon (MIG) Biomarker Activity (AID 2284248); details: primary human keratinocytes with fibroblasts
# Outline: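 ELISA read-out of MIG after 24 h chemical exposure of human skin primary co-culture (keratinocytes, foreskin fibroblasts). Gain of signal relative to DMSO negative control was analysed.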
# [4] = read-out: Collagen I, COL1A1 (gene 1277); test: BSK_hDFCGF_CollagenI: BioMAP Diversity Plus: hDFCGF Assay for Collagen I Biomarker Activity (AID 2284250); details: primary human foreskin fibroblasts
# Outline: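 Human skin primary fibroblasts dosed with test chemical, harvested at 24 h, Collagen I quantified by ELISA; parallel SRB staining (0.1% SRB after 10% TCA fixation, 560 nm) tracked cytotoxicity.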
# [5] = read-out: Interferon-inducible T-cell alpha chemoattractant (ITAC), CXCL11 (gene 6373); test: BSK_hDFCGF_ITAC: BioMAP Diversity Plus: hDFCGF Assay for Interferon-inducible T-cell alpha chemoattractant (ITAC) Biomarker Activity (AID 2284251); details: primary human foreskin fibroblasts
# Outline: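 Primary human foreskin fibroblasts (hDFCGF system) treated for 24 h; I-TAC quantified by ELISA. Gain-direction fitting versus DMSO; parallel SRB staining of total protein flagged overt cytotoxicity.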
# [6] = read-out: Plasminogen activator inhibitor-1 (PAI1), SERPINE1 (gene 5054); test: BSK_KF3CT_PAI1: BioMAP Diversity Plus: KF3CT Assay for Plasminogen activator inhibitor-1 (PAI1) Biomarker Activity (AID 2284252); details: primary human keratinocytes with fibroblasts
# Outline: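 ELISA read-out of PAI-1 taken 24 h after chemical treatment of a human skin primary co-culture of keratinocytes and foreskin fibroblasts. Increases over DMSO-treated wells defined activity.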
# [7] = read-out: Interleukin-8 (IL8), CXCL8 (gene 3576); test: BSK_KF3CT_IL8: BioMAP Diversity Plus: KF3CT Assay for Interleukin-8 (IL8) Biomarker Activity (AID 2284254); details: primary human keratinocytes with fibroblasts
# Outline: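 IL-8 read-out: ELISA, 24 h post-dose, human skin primary co-culture (keratinocytes + foreskin fibroblasts). DMSO = baseline; positive-direction fit.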
# [8] = read-out: Macrophage Inflammatory Protein-1 Alpha (MIP1a), CCL3 (gene 6348); test: BSK_IMphg_MIP1a: BioMAP Diversity Plus: IMphg Assay for Macrophage Inflammatory Protein-1 Alpha (MIP1a) Biomarker Activity (AID 2284255); details: primary human endothelial cells with macrophages
# Outline: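 Co-culture of human venular endothelial cells and macrophages exposed to compounds for 24 h; MIP-1a measured by ELISA relative to DMSO. Cytotoxicity assessed in parallel cultures by sulforhodamine B total-protein staining at 560 nm.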
# [9] = read-out: Plasminogen activator inhibitor-1 (PAI1), SERPINE1 (gene 5054); test: BSK_MyoF_PAI1: BioMAP Diversity Plus: MyoF Assay for Plasminogen activator inhibitor-1 (PAI1) Biomarker Activity (AID 2284256); details: primary human lung fibroblasts;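 on outcome: PAI-1 protein level measured by ELISA in fibroblast cultures; PAI-1 read 24 h after compound addition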
# Outline: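 MyoF lung fibroblasts, human primary; compound 24 h; PAI-1 ELISA; positive-direction fit vs DMSO baseline; parallel SRB total-protein staining for cytotoxicity.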
# CD69, CD69 (gene 969) = test: BSK_IMphg_CD69: BioMAP Diversity Plus: IMphg Assay for CD69 Biomarker Activity (AID 2284257); details: primary human endothelial cells with macrophages
# Outline: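 Human venular endothelial cells co-cultured with macrophages; CD69 quantified by ELISA 24 h after compound addition. Activity fitted in the positive direction relative to DMSO baseline; cytotoxicity tracked in parallel cultures via SRB total-protein staining.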
structure (smiles),measurement,setting,value
NC(=O)C(F)(F)C(F)(F)F,outcome,[1],inactive
same,outcome,[2],inactive
same,outcome,[3],inactive
same,outcome,[4],inactive
same,outcome,[5],inactive
same,outcome,[6],inactive
same,outcome,[7],inactive
same,outcome,[8],inactive
same,outcome,[9],inactive
same,outcome,"CD69, CD69 (gene 969)",inactive
C=CC(=O)OCC(CC)(COC(=O)C=C)COC(=O)C=C,AC50,[1],4.36 µM (active)
same,AC50,[2],2.87 µM (active)
same,AC50,[9],2.7 µM (active)
O=C(O)C=CC(F)(C(F)(F)F)C(F)(F)F,outcome,[1],inactive
same,outcome,[2],inactive
same,outcome,[3],inactive
same,outcome,[4],inactive
same,outcome,[5],inactive
same,outcome,[6],inactive
same,outcome,[7],inactive
same,outcome,[8],inactive
same,outcome,[9],inactive
same,outcome,"CD69, CD69 (gene 969)",inactive
O=S1(=O)OCC2C(CO1)C1(Cl)C(Cl)=C(Cl)C2(Cl)C1(Cl)Cl (stereo unspecified),outcome,[1],inactive
same,outcome,[2],inactive
same,outcome,[9],inactive
CCOP(=S)(OCC)SCS(=O)(=O)CC,outcome,[1],inactive
same,outcome,[2],inactive
same,outcome,[9],inactive
CCOP(=S)(S)OCC,outcome,[1],inactive
same,outcome,[2],inactive
same,outcome,[9],inactive
O=C(O)C(F)(F)OC(F)(F)C(F)(F)OC(F)(F)C(=O)O,outcome,[1],inactive
same,outcome,[2],inactive
same,outcome,[3],inactive
same,outcome,[4],inactive
same,outcome,[5],inactive
same,outcome,[6],inactive
same,outcome,[7],inactive
same,outcome,[8],inactive
same,outcome,[9],inactive
same,outcome,"CD69, CD69 (gene 969)",inactive
Cc1ccc2c(c1N)C(=O)c1ccccc1C2=O,outcome,[1],inactive
same,outcome,[2],inactive
same,outcome,[9],inactive
CC(O)C(F)(F)C(F)(F)F (stereo unspecified),outcome,[1],inactive
same,outcome,[2],inactive
same,outcome,[3],inactive
same,outcome,[4],inactive
same,outcome,[5],inactive
same,outcome,[6],inactive
same,outcome,[7],inactive
same,outcome,[8],inactive
same,outcome,[9],inactive
same,outcome,"CD69, CD69 (gene 969)",inactive
CCCCC(CC)COC(=O)c1c(Br)c(Br)c(Br)c(Br)c1C(=O)OCC(CC)CCCC (stereo unspecified),outcome,[1],inactive
same,outcome,[2],inactive
same,outcome,[9],inactive
c1ccc2c(c1)sc1ccccc12,outcome,[1],inactive
same,outcome,[2],inactive
same,outcome,[9],inactive
ClC(Cl)=C(c1ccc(Cl)cc1)c1ccccc1Cl,AC50,[1],9.45 µM (active)
same,AC50,[2],9.38 µM (active)
same,AC50,[9],9.39 µM (active)
COP(=O)(CCC(=O)NCO)OC,outcome,[3],inactive
same,outcome,[4],inactive
same,outcome,[5],inactive
same,outcome,[6],inactive
same,outcome,[7],inactive
CCCCC(CC)COP(=O)(Oc1ccccc1)Oc1ccccc1 (stereo unspecified),AC50,[1],12.3 µM (active)
same,AC50,[2],3.97 µM (active)
same,AC50,[9],16 µM (active)
O=C(O)C(F)(F)OC(F)(F)C(F)(F)OC(F)(F)F,outcome,[1],inactive
same,outcome,[2],inactive
same,outcome,[3],inactive
same,outcome,[4],inactive
same,outcome,[5],inactive
same,outcome,[6],inactive
same,outcome,[7],inactive
same,outcome,[8],inactive
same,outcome,[9],inactive
same,outcome,"CD69, CD69 (gene 969)",inactive
O=P(OCC(Br)CBr)(OCC(Br)CBr)OCC(Br)CBr (stereo unspecified),outcome,[1],inactive
same,outcome,[2],inactive
same,outcome,[9],inactive
CC(C)(C)c1ccccc1OP(=O)(Oc1ccccc1)Oc1ccccc1,outcome,[1],inactive
same,outcome,[2],inactive
same,AC50,[9],20 µM (active)
CCOP(=S)(NC(C)C)Oc1ccccc1C(=O)OC(C)C (stereo unspecified),outcome,[1],inactive
same,outcome,[2],inactive
same,outcome,[9],inactive
CCCCOCCOP(=O)(OCCOCCCC)OCCOCCCC,outcome,[1],inactive
same,outcome,[2],inactive
same,AC50,[9],0.0918 µM (active)
O=C(O)C(F)(F)C(F)(F)C(=O)O,outcome,[1],inactive
same,outcome,[2],inactive
same,outcome,[3],inactive
same,outcome,[4],inactive
same,outcome,[5],inactive
same,outcome,[6],inactive
same,outcome,[7],inactive
same,outcome,[8],inactive
same,outcome,[9],inactive
same,outcome,"CD69, CD69 (gene 969)",inactive
OCC(F)(F)OC(F)(F)C(F)(F)OC(F)(F)CO,outcome,[1],inactive
same,outcome,[2],inactive
same,outcome,[3],inactive
same,outcome,[4],inactive
same,outcome,[5],inactive
same,outcome,[6],inactive
same,outcome,[7],inactive
same,outcome,[8],inactive
same,outcome,[9],inactive
same,outcome,"CD69, CD69 (gene 969)",inactive
O=c1ssc(Cl)c1Cl,AC50,[1],11.4 µM (active)
same,AC50,[2],7.41 µM (active)
same,AC50,[9],11.1 µM (active)
CC(C)Nc1ccc(Nc2ccccc2)cc1,AC50,[1],30.5 µM (active)
same,AC50,[2],20 µM (active)
same,AC50,[9],30.6 µM (active)
OCC(F)(F)OC(F)(F)C(F)(F)OC(F)(F)C(F)(F)OC(F)(F)CO,outcome,[1],inactive
same,outcome,[2],inactive
same,outcome,[3],inactive
same,outcome,[4],inactive
same,AC50,[5],23 µM (active) and 22.1 µM (active)
same,outcome,[6],inactive
same,outcome,[7],inactive
same,outcome,[8],inactive
same,outcome,[9],inactive
same,outcome,"CD69, CD69 (gene 969)",inactive
FC(F)(F)C(F)(C(F)(F)F)C(F)(F)C(F)(F)CC1CO1 (stereo unspecified),outcome,[1],inactive
same,outcome,[2],inactive
same,outcome,[3],inactive
same,outcome,[4],inactive
same,outcome,[5],inactive
same,outcome,[6],inactive
same,outcome,[7],inactive
same,outcome,[8],inactive
same,outcome,[9],inactive
same,outcome,"CD69, CD69 (gene 969)",inactive
N#Cc1c(-c2ccc(Cl)cc2)[nH]c(C(F)(F)F)c1Br,outcome,[1],inactive
same,outcome,[2],inactive
same,AC50,[9],20 µM (active)
COP(=O)(O)OC,outcome,[1],inactive
same,outcome,[2],inactive
same,outcome,[9],inactive
C=CC(=O)OCC(F)(F)C(F)F,outcome,[1],inactive
same,AC50,[2],45.7 µM (active)
same,outcome,[2],inactive
same,AC50,[3],52.2 µM (active)
same,outcome,[3],inactive
same,outcome,[4],inactive
same,AC50,[5],12.7 µM (active) and 18.4 µM (active)
same,outcome,[6],inactive
same,outcome,[7],inactive
same,outcome,[8],inactive
same,outcome,[9],inactive
same,outcome,"CD69, CD69 (gene 969)",inactive
Cc1c([N+](=O)[O-])cc2c(c1[N+](=O)[O-])C(C)(C)CC2(C)C,outcome,[1],inactive
same,AC50,[2],5.8 µM (active)
same,outcome,[9],inactive
COP(N)(=S)OC,outcome,[1],inactive
same,outcome,[2],inactive
same,outcome,[9],inactive
O=C(O)C(F)(OC(F)(F)C(F)(F)C(F)(F)F)C(F)(F)F (stereo unspecified),outcome,[1],inactive
same,outcome,[2],inactive
same,outcome,[3],inactive
same,outcome,[4],inactive
same,outcome,[5],inactive
same,outcome,[6],inactive
same,outcome,[7],inactive
same,outcome,[8],inactive
same,outcome,[9],inactive
same,outcome,"CD69, CD69 (gene 969)",inactive
N#Cc1cc([N+](=O)[O-])ccc1N,outcome,[1],inactive
same,outcome,[2],inactive
same,outcome,[9],inactive
CC(Cl)CN(C)C (stereo unspecified),outcome,[1],inactive
same,outcome,[2],inactive
same,AC50,[9],0.016 µM (active)
CCOP(=S)(OCC)SCSc1ccc(Cl)cc1,outcome,[1],inactive
same,AC50,[2],0.0408 µM (active)
same,AC50,[9],3.97 µM (active)
Nc1ccc([N+](=O)[O-])cc1Cl,outcome,[1],inactive
same,outcome,[2],inactive
same,outcome,[9],inactive
CCOP(=S)(OCC)SCn1nnc2ccccc2c1=O,outcome,[1],inactive
same,outcome,[2],inactive
same,outcome,[9],inactive
O=S(=O)(F)C(F)(F)C(F)(F)C(F)(F)C(F)(F)C(F)(F)C(F)(F)C(F)(F)C(F)(F)F,outcome,[1],inactive
same,outcome,[2],inactive
same,outcome,[3],inactive
same,outcome,[4],inactive
same,outcome,[5],inactive
same,outcome,[6],inactive
same,outcome,[7],inactive
same,outcome,[8],inactive
same,outcome,[9],inactive
same,outcome,"CD69, CD69 (gene 969)",inactive
COC(=O)C(F)(F)C(F)(F)OC(F)(C(F)(F)F)C(F)(F)OC(F)=C(F)F (stereo unspecified),outcome,[1],inactive
same,outcome,[2],inactive
same,outcome,[3],inactive
same,outcome,[4],inactive
same,AC50,[5],4.67 µM (active) and 5.4 µM (active)
same,outcome,[6],inactive
same,outcome,[7],inactive
same,outcome,[8],inactive
same,outcome,[9],inactive
same,outcome,"CD69, CD69 (gene 969)",inactive
OCC(F)(F)OC(F)(F)C(F)(F)OC(F)(F)C(F)(F)OC(F)(F)F,outcome,[1],inactive
same,outcome,[2],inactive
same,AC50,[3],58.5 µM (active) and 45.8 µM (active)
same,outcome,[4],inactive
same,outcome,[5],inactive
same,AC50,[6],43.8 µM (active) and 44 µM (active)
same,AC50,[7],46.5 µM (active) and 50.9 µM (active)
same,AC50,[8],21.2 µM (active)
same,outcome,[8],inactive
same,AC50,[9],20.9 µM (active)
same,outcome,[9],inactive
same,AC50,"CD69, CD69 (gene 969)",48.6 µM (active) and 7.29 µM (active)
